Laboratory results reported in the supplement of paper PMC11732987, “Enantioselective OTUD7B fragment discovery through chemoproteomics screening and high-throughput optimisation” (Communications Chemistry, 2025).

Experiments:
Assay in all cases: log2 ratio of Biotin-Ahx-Ub-VS probe labelling (fragment/DMSO); higher = less target engagement (more negative = stronger competition), active = hit call of the paper (q ≤ 0.05, log2 ratio ≤ -1)
Conditions in all cases: compound concentration: 200 uM; treatment time: 3 h
USP19 = biological target: T1, USP19 (UniProt O94966)
T1 sequence (whole entry): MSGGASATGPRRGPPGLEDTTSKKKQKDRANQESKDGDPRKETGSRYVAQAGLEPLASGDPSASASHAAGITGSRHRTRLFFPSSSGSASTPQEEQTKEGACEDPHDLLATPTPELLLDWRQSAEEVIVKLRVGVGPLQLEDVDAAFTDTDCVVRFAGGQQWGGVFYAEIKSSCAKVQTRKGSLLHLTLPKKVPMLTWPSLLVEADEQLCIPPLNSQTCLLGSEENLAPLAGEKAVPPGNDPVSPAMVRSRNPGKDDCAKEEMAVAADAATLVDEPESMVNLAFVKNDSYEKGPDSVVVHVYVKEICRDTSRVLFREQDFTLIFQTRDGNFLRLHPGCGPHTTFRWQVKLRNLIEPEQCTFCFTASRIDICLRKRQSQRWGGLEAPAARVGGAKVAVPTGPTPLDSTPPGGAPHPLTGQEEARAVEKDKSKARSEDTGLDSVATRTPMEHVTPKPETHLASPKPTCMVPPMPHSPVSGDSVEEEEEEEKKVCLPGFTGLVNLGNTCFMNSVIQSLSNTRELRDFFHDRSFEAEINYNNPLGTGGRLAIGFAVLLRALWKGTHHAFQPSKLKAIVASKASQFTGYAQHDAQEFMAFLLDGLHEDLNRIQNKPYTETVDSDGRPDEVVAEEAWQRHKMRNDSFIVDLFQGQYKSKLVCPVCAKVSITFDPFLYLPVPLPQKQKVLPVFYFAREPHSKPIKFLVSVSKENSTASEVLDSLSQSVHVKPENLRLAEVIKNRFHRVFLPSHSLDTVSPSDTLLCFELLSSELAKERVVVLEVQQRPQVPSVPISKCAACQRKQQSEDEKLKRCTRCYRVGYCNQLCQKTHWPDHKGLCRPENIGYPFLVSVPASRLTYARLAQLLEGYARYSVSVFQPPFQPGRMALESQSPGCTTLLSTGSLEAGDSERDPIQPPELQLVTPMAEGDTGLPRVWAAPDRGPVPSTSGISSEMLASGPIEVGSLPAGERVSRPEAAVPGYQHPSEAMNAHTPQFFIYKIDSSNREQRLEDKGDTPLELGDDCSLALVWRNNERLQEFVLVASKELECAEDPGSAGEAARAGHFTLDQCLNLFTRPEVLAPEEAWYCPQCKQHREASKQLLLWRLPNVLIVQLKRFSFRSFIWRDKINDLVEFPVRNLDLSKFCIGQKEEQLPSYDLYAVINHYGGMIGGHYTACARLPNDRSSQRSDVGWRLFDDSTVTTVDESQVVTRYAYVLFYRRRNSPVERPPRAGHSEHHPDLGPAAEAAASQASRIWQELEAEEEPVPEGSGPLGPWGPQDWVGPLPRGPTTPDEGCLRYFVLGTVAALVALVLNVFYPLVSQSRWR
How it was run: (§1)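 The table lists average log2 ratios of fragment over vehicle, from an unpaired t-test on global-median-normalised Spectronaut label-free quantities. Proteins with ≥2 unique peptides were used. Samples were HEK293T lysate (495 µg) treated in triplicate with fragment at 200 µM or vehicle for 3 h, then with Biotin-Ahx-Ub-VS (0.5 µM final) for 1 h, with labelled DUBs NeutrAvidin-enriched and run by diaPASEF LC-MS/MS.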

USP22 = biological target: T2, USP22 (UniProt Q9UPT9)
T2 sequence (whole entry): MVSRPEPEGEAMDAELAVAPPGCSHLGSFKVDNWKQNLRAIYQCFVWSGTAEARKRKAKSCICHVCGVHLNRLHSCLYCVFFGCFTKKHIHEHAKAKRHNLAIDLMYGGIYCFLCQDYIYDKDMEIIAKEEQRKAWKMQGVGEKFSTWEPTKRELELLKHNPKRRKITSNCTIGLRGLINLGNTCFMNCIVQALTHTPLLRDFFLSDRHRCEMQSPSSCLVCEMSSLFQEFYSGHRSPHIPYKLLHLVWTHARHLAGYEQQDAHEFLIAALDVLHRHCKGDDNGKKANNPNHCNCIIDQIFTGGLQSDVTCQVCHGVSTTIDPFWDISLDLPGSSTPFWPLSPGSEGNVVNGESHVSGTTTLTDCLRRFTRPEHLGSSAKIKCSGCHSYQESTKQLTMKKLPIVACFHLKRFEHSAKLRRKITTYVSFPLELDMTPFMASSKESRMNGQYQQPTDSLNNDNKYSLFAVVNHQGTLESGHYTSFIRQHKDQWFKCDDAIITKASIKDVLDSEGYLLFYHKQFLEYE
How it was run: as §1

USP24 = USP24 (UniProt Q9UPU5)
How it was run: as §1

USP25 = biological target: T3, USP25 (UniProt Q9UHP3)
T3 sequence (whole entry): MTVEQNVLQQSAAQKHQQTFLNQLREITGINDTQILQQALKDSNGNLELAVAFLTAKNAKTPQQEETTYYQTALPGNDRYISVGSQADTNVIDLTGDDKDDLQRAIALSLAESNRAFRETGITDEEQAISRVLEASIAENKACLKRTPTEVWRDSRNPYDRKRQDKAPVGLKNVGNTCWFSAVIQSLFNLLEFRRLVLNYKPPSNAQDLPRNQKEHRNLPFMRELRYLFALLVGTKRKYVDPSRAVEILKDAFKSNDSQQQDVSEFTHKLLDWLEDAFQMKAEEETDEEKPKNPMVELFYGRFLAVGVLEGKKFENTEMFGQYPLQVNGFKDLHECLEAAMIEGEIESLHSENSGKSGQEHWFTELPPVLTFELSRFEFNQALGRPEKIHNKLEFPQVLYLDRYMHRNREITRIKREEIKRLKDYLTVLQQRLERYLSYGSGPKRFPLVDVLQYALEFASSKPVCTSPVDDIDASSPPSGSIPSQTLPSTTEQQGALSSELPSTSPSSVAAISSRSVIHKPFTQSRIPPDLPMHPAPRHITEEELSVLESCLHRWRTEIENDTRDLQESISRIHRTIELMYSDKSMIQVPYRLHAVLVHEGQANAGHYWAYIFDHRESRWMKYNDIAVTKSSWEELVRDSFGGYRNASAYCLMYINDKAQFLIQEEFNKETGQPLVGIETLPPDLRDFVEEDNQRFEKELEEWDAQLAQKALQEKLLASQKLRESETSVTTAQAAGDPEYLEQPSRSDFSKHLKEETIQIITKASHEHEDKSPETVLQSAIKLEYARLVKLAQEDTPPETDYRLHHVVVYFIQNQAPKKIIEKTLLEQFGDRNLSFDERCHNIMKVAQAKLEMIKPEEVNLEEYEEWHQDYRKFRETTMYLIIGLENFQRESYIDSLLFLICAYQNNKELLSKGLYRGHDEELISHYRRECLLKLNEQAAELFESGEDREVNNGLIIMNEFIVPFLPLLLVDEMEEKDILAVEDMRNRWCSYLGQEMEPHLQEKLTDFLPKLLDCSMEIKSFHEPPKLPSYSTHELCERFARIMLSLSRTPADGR
How it was run: as §1

USP28 = biological target: T4, USP28 (UniProt Q96RU2)
T4 sequence (whole entry): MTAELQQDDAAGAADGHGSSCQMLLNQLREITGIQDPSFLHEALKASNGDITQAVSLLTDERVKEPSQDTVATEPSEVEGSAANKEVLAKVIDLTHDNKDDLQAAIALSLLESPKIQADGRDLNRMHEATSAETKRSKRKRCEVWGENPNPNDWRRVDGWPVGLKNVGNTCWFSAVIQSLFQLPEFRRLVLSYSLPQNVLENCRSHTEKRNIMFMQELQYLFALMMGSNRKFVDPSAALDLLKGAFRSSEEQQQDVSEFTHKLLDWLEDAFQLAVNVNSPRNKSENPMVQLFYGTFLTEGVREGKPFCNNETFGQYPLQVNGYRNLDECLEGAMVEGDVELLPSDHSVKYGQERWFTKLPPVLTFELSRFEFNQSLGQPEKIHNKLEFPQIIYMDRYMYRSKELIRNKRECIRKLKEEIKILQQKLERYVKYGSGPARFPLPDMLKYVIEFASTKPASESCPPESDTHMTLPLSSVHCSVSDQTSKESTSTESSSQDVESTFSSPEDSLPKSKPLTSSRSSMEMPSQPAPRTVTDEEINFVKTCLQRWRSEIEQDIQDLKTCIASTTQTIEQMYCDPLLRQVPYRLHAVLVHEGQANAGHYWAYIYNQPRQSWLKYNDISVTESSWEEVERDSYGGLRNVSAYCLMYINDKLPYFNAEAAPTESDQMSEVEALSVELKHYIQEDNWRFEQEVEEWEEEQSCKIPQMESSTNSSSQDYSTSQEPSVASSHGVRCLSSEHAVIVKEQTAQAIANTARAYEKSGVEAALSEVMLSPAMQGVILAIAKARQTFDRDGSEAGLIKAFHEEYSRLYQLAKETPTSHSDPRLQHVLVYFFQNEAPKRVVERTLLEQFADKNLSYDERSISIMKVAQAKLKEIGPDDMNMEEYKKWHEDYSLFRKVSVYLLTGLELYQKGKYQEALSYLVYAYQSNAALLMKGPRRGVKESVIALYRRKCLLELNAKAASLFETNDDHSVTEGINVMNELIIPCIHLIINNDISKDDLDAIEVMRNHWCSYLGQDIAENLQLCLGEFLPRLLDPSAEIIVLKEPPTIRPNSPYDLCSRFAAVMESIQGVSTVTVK
How it was run: as §1

Measured: log2 ratio of Biotin-Ahx-Ub-VS probe labelling

Chain of USP24 (Q9UPU5 whole entry): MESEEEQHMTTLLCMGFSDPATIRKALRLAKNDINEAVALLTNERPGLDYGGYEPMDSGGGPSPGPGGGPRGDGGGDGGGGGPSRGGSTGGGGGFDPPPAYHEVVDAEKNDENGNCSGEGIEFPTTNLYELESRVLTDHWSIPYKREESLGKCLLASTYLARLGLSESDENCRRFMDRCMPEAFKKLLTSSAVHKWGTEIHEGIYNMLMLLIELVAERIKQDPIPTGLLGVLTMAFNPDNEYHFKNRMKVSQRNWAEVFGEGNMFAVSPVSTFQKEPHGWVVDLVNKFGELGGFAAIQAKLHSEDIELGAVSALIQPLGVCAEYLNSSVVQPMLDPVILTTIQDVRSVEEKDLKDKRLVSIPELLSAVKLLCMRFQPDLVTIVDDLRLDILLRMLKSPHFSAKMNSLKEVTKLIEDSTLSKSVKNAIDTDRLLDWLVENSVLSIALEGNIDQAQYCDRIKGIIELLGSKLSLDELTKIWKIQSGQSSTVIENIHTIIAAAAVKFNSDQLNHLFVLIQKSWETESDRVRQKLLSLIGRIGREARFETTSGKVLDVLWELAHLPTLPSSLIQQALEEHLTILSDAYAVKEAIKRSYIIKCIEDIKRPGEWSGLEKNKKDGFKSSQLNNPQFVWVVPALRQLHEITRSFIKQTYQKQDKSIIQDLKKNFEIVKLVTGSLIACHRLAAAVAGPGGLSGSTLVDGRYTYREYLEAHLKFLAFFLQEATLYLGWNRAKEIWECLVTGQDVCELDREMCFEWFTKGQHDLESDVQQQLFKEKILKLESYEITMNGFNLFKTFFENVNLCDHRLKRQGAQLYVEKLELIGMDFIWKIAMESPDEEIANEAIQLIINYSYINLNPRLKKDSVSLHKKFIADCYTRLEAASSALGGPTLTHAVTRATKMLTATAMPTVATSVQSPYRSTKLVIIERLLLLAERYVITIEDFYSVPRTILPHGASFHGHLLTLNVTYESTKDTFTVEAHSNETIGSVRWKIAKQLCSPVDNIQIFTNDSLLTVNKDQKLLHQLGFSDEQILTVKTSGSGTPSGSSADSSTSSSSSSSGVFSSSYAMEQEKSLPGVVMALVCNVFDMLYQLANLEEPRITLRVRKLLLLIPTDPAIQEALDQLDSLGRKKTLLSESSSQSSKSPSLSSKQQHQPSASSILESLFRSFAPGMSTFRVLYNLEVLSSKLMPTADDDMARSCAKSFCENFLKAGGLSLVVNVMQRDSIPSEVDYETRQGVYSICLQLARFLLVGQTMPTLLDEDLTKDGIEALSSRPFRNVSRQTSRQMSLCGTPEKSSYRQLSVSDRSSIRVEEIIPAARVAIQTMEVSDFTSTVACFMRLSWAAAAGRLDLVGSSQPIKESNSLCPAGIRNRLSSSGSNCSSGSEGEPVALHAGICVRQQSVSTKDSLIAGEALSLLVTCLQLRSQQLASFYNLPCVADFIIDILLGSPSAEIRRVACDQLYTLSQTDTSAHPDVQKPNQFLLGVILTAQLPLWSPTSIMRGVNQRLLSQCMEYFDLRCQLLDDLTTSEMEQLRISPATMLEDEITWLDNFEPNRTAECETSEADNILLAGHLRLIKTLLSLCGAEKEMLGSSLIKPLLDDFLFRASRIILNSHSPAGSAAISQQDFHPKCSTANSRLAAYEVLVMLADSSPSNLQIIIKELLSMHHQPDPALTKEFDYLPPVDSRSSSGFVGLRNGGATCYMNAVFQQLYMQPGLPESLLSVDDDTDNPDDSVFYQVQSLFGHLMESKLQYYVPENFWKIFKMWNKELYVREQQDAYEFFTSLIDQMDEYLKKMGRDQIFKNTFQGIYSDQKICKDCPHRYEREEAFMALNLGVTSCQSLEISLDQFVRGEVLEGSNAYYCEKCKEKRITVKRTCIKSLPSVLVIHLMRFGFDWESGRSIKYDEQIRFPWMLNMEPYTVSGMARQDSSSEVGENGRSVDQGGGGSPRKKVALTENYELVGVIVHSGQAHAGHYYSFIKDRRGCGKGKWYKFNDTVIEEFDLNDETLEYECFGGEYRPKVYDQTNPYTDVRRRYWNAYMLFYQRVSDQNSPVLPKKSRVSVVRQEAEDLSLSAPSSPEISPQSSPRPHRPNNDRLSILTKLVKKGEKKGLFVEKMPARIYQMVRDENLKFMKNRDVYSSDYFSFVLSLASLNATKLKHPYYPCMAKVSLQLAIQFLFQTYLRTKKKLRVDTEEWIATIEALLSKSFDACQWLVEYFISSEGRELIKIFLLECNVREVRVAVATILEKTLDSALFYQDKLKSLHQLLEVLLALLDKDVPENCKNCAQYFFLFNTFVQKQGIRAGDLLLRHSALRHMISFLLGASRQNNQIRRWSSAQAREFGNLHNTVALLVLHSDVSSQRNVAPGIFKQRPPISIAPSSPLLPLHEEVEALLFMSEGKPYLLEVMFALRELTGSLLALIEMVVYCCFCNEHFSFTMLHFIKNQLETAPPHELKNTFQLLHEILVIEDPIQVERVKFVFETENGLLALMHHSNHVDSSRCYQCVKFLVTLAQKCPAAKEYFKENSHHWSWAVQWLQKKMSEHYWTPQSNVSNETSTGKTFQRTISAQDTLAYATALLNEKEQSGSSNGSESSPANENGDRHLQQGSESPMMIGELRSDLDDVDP

Cl.Cn1nc2c(c1CNC(=O)CCl)CCCC2
inactive: USP19 0.00104 | USP22 -0.0746 | USP24 -0.0442 | USP25 -0.147 | USP28 -0.325
